This excerpt belongs to a sample that is enriched for hits.
Pf Dd2 growth: qHTS Primary assay for Inhibitors of Plasmodium falciparum Dd2 growth in vitro; Potency, µM (top dose mostly 28.9 µM), for inactives: at the top dose activity, negative = inhibition, actives largely listed as inhibitors; 4.3% of 120,000 active; AID 1347417, 2020; P. falciparum Dd2 growth, SYBR Green, 72 h; active means well fitted inhibition curve with a large enough effect;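 further: plate controls were DMSO vehicle for no effect and reference drug for full effect; nearly all actives have a fitted effect of over 65% in size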
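Readout: SYBR Green fluorescence, 485 nm excitation, 535 nm emission, after ~16 h lysis at 37C. Before that, Dd2-infected red cells (2.5% hematocrit) grew 72 h with compound, 29 uM top final concentration.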
Numbers without * were called inactive; i = inactive; [ ] = dose if it differs, or a comment. Potency means the concentration at half of the fitted maximal effect.

SMILES	Pf Dd2 growth
COc1ccccc1Nc1ncc2c(n1)CCN(Cc1cc(F)cc(F)c1)C2	28%
CN1Cc2cccn2CC1CNC(=O)c1cnn(C)c1 (stereo not drawn)	-10%
COc1c(F)ccc(C(=O)N2CCC3(CCCNC3)C2)c1F (stereo not drawn)	3%
Cc1ccc(C2C=C(c3ccc(Cl)cc3)Nc3nc(NC(=O)c4ccco4)nn32)cc1 (stereo not drawn)	3.5µM*
Cc1ccc(C)c(C(=O)N2CC[C@@H]3CN(S(C)(=O)=O)[C@@H]3C2)c1	-9%
COc1ccc(NC(=O)c2cc(C3CC3)nc3c2c(C)nn3-c2ccccc2)cc1	6%
CS(=O)(=O)N(C1CCOCC1)C1CN(C(=O)Nc2ccccc2)C1	-4%
COc1ccc(NC(=O)C2(C)CCc3cnc(NCc4ccccc4)nc32)cn1 (stereo not drawn)	i
COc1cc2nc(NCCc3cccc(C)c3)n3nc(-c4ccccc4)nc3c2cc1OC	0.5µM*
Cc1ccc(NC(=O)c2c(NC(=O)C(F)(F)F)sc3c2CCCCC3)cc1	4µM*
O=C(c1ccc(C(F)(F)F)cc1)N1CCC2(CC1)COc1ccccc1CN2	-11%
Cc1nc2ccccc2n1CCc1nc2c3ccccc3nc(SCC(=O)Nc3cccc(C(F)(F)F)c3)n2n1	i
Cn1c(Cn2cccn2)nnc1C1CCCN(C(=O)CCn2cnnn2)C1 (stereo not drawn)	0%
COc1ccc(C2C(C(=O)Nc3ccc(C)cc3C)=C(C)Nc3nc(SC)nn32)cc1OC (stereo not drawn)	15%
OCCCc1nc2n(n1)C(c1cccc(Cl)c1)C=C(c1ccccc1)N2 (stereo not drawn)	i
O=C(CN1CCn2nc(C(O)CO)cc2C1)Nc1ccc(Cl)cn1 (stereo not drawn)	-18%
Cc1nn(-c2ccc(C(C)(C)C)cc2)c(C)c1[C@@H]1C=C[C@@H](NC(=O)CCCC(=O)O)C1	i
CC1=C[C@@H](CN(C)CCO)[C@H](C(C)C)C[C@H]1Cc1nnc(-c2ccc(C)cc2)o1	10µM*
O=C(Cn1nc2n(c1=O)CCCCC2)NCc1ccc2c(c1)OCO2	-23%
COc1ccccc1N1CCN(c2ncccc2-c2nc(-c3ccc(Cl)cc3)no2)CC1	36%
COCCN1C(=O)CC[C@]2(C(=O)NCc3ccc(OC)c(OC)c3)CCCC[C@@H]12	-8%
O=C1c2cc(N3CCOCC3)nc(-c3cccc(CO)c3)c2CN1Cc1ccccc1	i
COC(=O)[C@@H]1C[C@H](NC(=O)CSC23CC4CC(CC(C4)C2)C3)CN1C	2%
CN(Cc1ccccc1)C(=O)CCNc1c(-c2cccc(F)c2)nc2cnccn12	-8%
CC1CCN(C(=O)Cn2cc(SCC(=O)NCc3ccccc3)c3ccccc32)CC1	-12%
SMILES	Pf Dd2 growth
COc1ccccc1NC(=O)Cn1c(N2CCC(C)CC2)nc(C)cc1=O	-5%
COCCn1cnnc1CNc1cc(C)nc2c(C)c(C)nn12	-10%
O=[S+]([O-])(Nc1ccccc1)c1ccc2c(c1)OCCN(Cc1ccncc1F)C2	5µM*
COc1ccccc1C(=O)NC1CCN(c2cnn(CC3CC3)c(=O)c2)CC1	i
CCOc1ccc(NC(=O)c2c(NC(=O)c3cccs3)sc3c2CCC(C(C)(C)C)C3)cc1 (stereo not drawn)	-17%
CNc1cc(-c2ccccc2C(=O)N(C(C)C)C(C)C)nc(N)n1	-25%
COCCOc1cc(C)c2c(c1C)C[C@H](C(C)C(=O)N1CCSCC1)CC2 (stereo partly drawn)	10µM*
O=C1N(CCc2ccccc2)CCOC12CCN(Cc1ccc(F)c(Cl)c1)CC2	-10%[44.1 µM]
Cc1ccc(C(=O)NCc2nnc3ccc(-c4ccc(C)c(C)c4)nn23)s1	-10%
COc1ccc(NC(=O)C(c2ccc(C)cc2)N(C)C(=O)/C=C\c2ccc3c(c2)OCO3)cc1 (stereo not drawn)	-25%
O=C1CC(c2ccccc2)N(C(=O)NCc2ccccc2)CCCCCN1 (stereo not drawn)	-2%
COc1cccc(C(=O)N2CCc3nc(C)nc(-c4ccc(Cl)cc4)c3CC2)c1	i
COc1ccc(C2=CC(c3ccccc3Cl)n3nc(-c4ccc(C)cc4)nc3N2)cc1 (stereo not drawn)	11µM*
CN1Cc2cccn2CC1CNC(=O)c1cccn1C (stereo not drawn)	-51%
CCC(=O)NCCc1nc2cc(NC(=O)c3cccc(Br)c3)ccc2n1C	-19%
CCC(=O)N1CCc2cc(Br)cc(S(=O)(=O)CCC(=O)Nc3cccc(CC)c3)c21	i
Cn1nccc1C(O)c1cc2n(n1)CCN(CC(=O)N1CCOCC1)C2 (stereo not drawn)	-6%
CCOCC(=O)N[C@@H]1CN(Cc2ccccc2)C[C@H]1CN(C)C	i
Cc1ncc(S(C)(=O)=O)c(NCCn2nc(C)nc2C)n1	23%
O=C(CCC1CCCC1)N1CCC(c2nc(C3CCOCC3)no2)C1 (stereo not drawn)	i
Cc1cccc(C)c1-c1nc(C(=O)N2CCC(C#N)CC2)n2ccccc12	3%
COCc1nnc2n1CCC(NC(=O)c1n[nH]c3ccccc13)CC2 (stereo not drawn)	12%
O=C1NC(C(=O)NCCCn2cccn2)Cn2cccc21 (stereo not drawn)	16%
CC(=O)C1=C(c2ccc(Cl)c(Cl)c2)N(C(C)=O)n2c(C)nnc2S1	2.8µM*
COC[C@@H]1CN(S(=O)(=O)c2cnc[nH]2)C[C@H]1c1ccccn1	19%
SMILES	Pf Dd2 growth
Cc1ccc(C(=O)Nc2nc3n(n2)C(c2ccccc2)C=C(c2ccccc2)N3)cc1 (stereo not drawn)	11µM*
COCC(=O)NCC(=O)N1CCCCCNC(=O)CC1c1ccccc1 (stereo not drawn)	14%
CC1(C)[C@H](Cc2cc(COc3ccccc3)on2)C[C@@H]1NC(=O)Nc1ccccc1	10µM*
COc1nccc(N2CCC(CC(=O)N3CCCN(c4ncccn4)CC3)CC2)n1	i
CCOC(=O)c1c(C)[nH]c(C)c1S(=O)(=O)NCC(=O)Nc1cc(Cl)ccc1OC	0%
O=C(C1CCN(c2nc(-c3ccccc3)nc3c2CCC3)CC1)N1CCCNCC1	8.9µM*
Cc1cccc(S(=O)(=O)N(C)CC2CCOCC2)c1	-9%
Cc1cc(=O)n(CC(=O)Nc2cc(F)ccc2F)c(-c2ccccc2)n1	i
CCCCCn1c(=O)[nH]c2cc(C(=O)N3CCN(c4ccccc4)CC3)ccc2c1=O	9%
Cc1ccc(NC(=O)c2ccc3c(=O)n4nc(Nc5ccccc5C)sc4nc3c2)cc1C	-2%
CC(C)NC(=O)N1CCC2(CC1)NCCc1c2[nH]c2ccccc12	i
O=C1[C@H]2CCCN2C(=O)C2C[C@@H](NS(=O)(=O)c3cccs3)CCN12 (stereo partly drawn)	1%[44.1 µM]
O=C(Cc1ccccc1)N1CCOC2(CCN(C(=O)c3ccccc3)CC2)C1	13%
Cc1ccc(C)c(S(=O)(=O)c2nnn3c2nc(Nc2ccc(F)c(Cl)c2)c2sccc23)c1	13µM*
CC(C)(C)CC(=O)NC1CCN(c2cnn(Cc3ccccc3)c(=O)c2)CC1	i
Cc1noc2ncnc(N3CCCC(C(=O)NCCC(C)C)C3)c12 (stereo not drawn)	-15%
COc1ccc(N2CCN(c3cc(C)nc4nc(-c5ccc(C)cc5)nn34)CC2)cc1	-10%
CC(=O)N1CCOc2cc(S(=O)(=O)Nc3cccc(C(F)(F)F)c3)c(Cl)cc21	13µM*
O=C(O)c1ccc2c(c1)N(Cc1ccc(F)cc1Cl)C(=O)c1ccccc1S2	i
O=C1NC2(CCN(CC3CCCC3)CC2)COc2ccccc21	-10%[44.1 µM]
